According to PubChem BioAssay (NCATS):
Several values for one entry are separate records, joined by “and”; a condition that tells them apart may be missing. Equal entries are not always repeated. Records with an inconclusive call do not appear. Entries that show only a call come without a potency. Some compounds were tested as several samples or in several runs, with calls that do not always agree. Activity calls are given as the source filed them. The call rests on the fitted dose curve; in most records, active means well fitted inhibition curve with a large enough effect; inconclusive means small, poorly fitted or top-dose-only effect; inactive means flat fitted curve, though single readings scatter.

Each compound was assayed on MCC-26 (assay: qHTS assay to identify novel small-molecules to repurpose for Merkel cell carcinoma treatment (AID 1296009; further: nearly all actives have a fitted effect of over 60% in size)). Conditions: MCC and control cell lines, CellTiter-Glo viability, 72 h; series mostly up to 46 µM.
Source text: MCC is a rare and aggressive neuroendocrine skin cancer with limited treatment options. Approximately 80% of MCCs have the Merkel cell polyomavirus (MCPyV) DNA integrated into the host genome (virus-positive: VP-MCC) and viral oncogenes drive oncogenesis. The remaining MCCs are virus-negative (VN-MCC) and are caused by UV mutagenesis. To identify novel treatments for VP-MCC and/or VN-MCC we screened three VP-MCC cell lines (WAGA, MKL-1, MKL-2), three VN-MCC cell lines (MCC-13, MCC-26, UISO), and four immortalized, non-transformed control cell lines (HaCaT, HEK293T, CRL7250, NIH-3T3) against ~2,400 compounds in the NCGC Pharmaceutical Collection (NPC) and ~1,900 compounds in the Mechanism Interrogation PlatE (MiPE). Using cell viability as a readout (CellTiter-Glo assay) we found both overlapping and distinct drugs that can be repurposed for the treatment of VP-MCC and VN-MCC.
A high-throughput screen was conducted in 1536-well white flat bottom plates (Corning) on a Kalypsys robotic system. Cell lines WAGA, MKL-1, MKL-2, MCC-13, MCC-26, UISO, HaCaT, HEK293T, CRL7250, and NIH-3T3 were screened against 2 small molecule annotated drug libraries NPC and MIPE in dose response (8 and 11 pt. respectively) measuring cell viability after 72 hours of incubation. […] A 1,536 pintool (Kalypsys) was used to transfer 23 nL of compound in DMSO to the 1,536-well assay plates. After 72 hr incubation at 37 degree celsius, 2.5 uL of CellTiter-Glo (Promega) was dispensed into each well using a BiorapTR. Plates were incubated at room temperature for 10 min, transferred to a ViewLux (PerkinElmer) and the luminescence was recorded using an exposure time of 2 seconds. Relative luminescence units (RLUs) were normalized to in-plate controls (no cells as a positive (cytotoxicity) control, DMSO as negative control) and the normalized data was processed using NCATS in-house software.
Potency means the concentration at half of the fitted maximal effect.

| SMILES | Potency |
| --- | --- |
| CC(=O)OCC(CCn1cnc2cnc(N)nc21)COC(C)=O | inactive |
| Clc1ccc2nsnc2c1NC1=NCCN1 | inactive |
| O=C(c1ccc(F)cc1)C1CCN(CCn2c(=O)[nH]c3ccccc3c2=O)CC1 | inactive |
| NC(=O)OCC(COC(N)=O)c1ccccc1 | inactive |
| CN(C)CCCN1c2ccccc2CCc2ccc(Cl)cc21 | inactive |
| Fc1ccc([C@@H]2CCNC[C@H]2COc2ccc3c(c2)OCO3)cc1 | inactive |
| Cn1ccc2cc3c(cc21)CCN3C(=O)Nc1cccnc1 | inactive |
| NCCCCCC(=O)O | inactive |
| O=C(Nc1ccc([N+](=O)[O-])cc1Cl)c1cc(Cl)ccc1O | inactive |
| CN(C)CCOC(c1ccccc1)c1ccccc1 | inactive |
| Cc1ccccc1N1C(=O)c2cc(S(N)(=O)=O)c(Cl)cc2NC1C (stereo not given) | inactive |
| CCCCc1oc2ccccc2c1C(=O)c1cc(I)c(OCCN(CC)CC)c(I)c1 | inactive |
| CN1CCC(=C2c3ccccc3CC(=O)c3sccc32)CC1 | inactive |
| Cc1ccc(-c2cc(C(F)(F)F)nn2-c2ccc(S(N)(=O)=O)cc2)cc1 | inactive |
| CNCCCC12CCC(c3ccccc31)c1ccccc12 | inactive |
| CN1C2CCC1CC(OC(=O)C(CO)c1ccccc1)C2 (stereo not given) | inactive |
| COc1cc2nc(N3CCN(C(=O)c4ccco4)CC3)nc(N)c2cc1OC | inactive |
| COc1ccccc1OCCNCC(O)COc1cccc2[nH]c3ccccc3c12 (stereo not given) | inactive |
| NCCS(=O)(=O)O | inactive |
| CN(C)CCC=C1c2ccccc2C=Cc2ccccc21 | inactive |

| SMILES | Potency |
| --- | --- |
| CC(CCc1ccc(O)cc1)NCCc1ccc(O)c(O)c1 (stereo not given) | inactive |
| N[C@@H](Cc1c[nH]c2ccc(O)cc12)C(=O)O | inactive |
| COc1cc2nc(N3CCN(C(=O)C4COc5ccccc5O4)CC3)nc(N)c2cc1OC (stereo not given) | inactive |
| CN(CCOc1ccc(NS(C)(=O)=O)cc1)CCc1ccc(NS(C)(=O)=O)cc1 | inactive |
| Clc1ccc(C(c2ccccc2Cl)C(Cl)Cl)cc1 (stereo not given) | inactive |
| Clc1ccc2c(c1)C(N1CCNCC1)=Nc1ccccc1O2 | inactive |
| Cc1cnc(C(=O)NCCc2ccc(S(=O)(=O)NC(=O)NC3CCCCC3)cc2)cn1 | inactive |
| CC1(CN2CCC(n3c(=O)[nH]c4ccccc43)CC2)OCc2ccccc2-n2cccc21 (stereo not given) | inactive |
| CN1C(C(=O)Nc2ccccn2)=C(O)c2ccccc2S1(=O)=O | inactive |
| NC(=O)NO | inactive and 10.5 µM (active) |
| CC#C[C@]1(O)CC[C@H]2[C@@H]3CCC4=CC(=O)CCC4=C3[C@@H](c3ccc(N(C)C)cc3)C[C@@]21C | inactive |
| Cn1cnc2c1c(=O)[nH]c(=O)n2C | inactive |
| CCc1cccc2c3c([nH]c12)C(CC)(CC(=O)O)OCC3 (stereo not given) | inactive |
| CC[C@@]1(O)C(=O)OCc2c1cc1n(c2=O)Cc2cc3c(CN(C)C)c(O)ccc3nc2-1 | 94.4 nM (active) and 418 nM (active) |
| Cn1c(=O)c2c(ncn2C)n(C)c1=O | inactive |
| C[C@H]1c2cccc(O)c2C(O)=C2C(=O)[C@]3(O)C(O)=C(C(N)=O)C(=O)[C@@H](N(C)C)[C@@H]3[C@@H](O)[C@@H]21 | inactive |
| CN1CCC(=C2c3ccccc3C=Cc3ccccc32)CC1 | inactive |
| CCN1CCCC1CNC(=O)c1cc(S(=O)(=O)CC)c(N)cc1OC (stereo not given) | inactive |
| COc1nc(C)nc(Cl)c1NC1=NCCN1 | inactive |
| CCCNCC(O)COc1ccccc1C(=O)CCc1ccccc1 (stereo not given) | inactive |
